The nature of experiment [1]: qHTS assay to identify aromatase inhibitors - cell viability counter screen (AID 743084).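 Note: cells stimulated with testosterone during compound exposure; nearly all actives have a fitted effect of over 55% in size.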 Note: potency is the fitted concentration of half-maximal effect.
In experiment [2] the target is Aryl hydrocarbon receptor (Homo sapiens) (UniProt P35869). As to the kind of experiment: qHTS assay to identify small molecule that activate the aryl hydrocarbon receptor (AhR) signaling pathway (AID 743085).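 For activation: HG2L7.5c1 human HepG2 liver cells with stably integrated DRE-driven firefly reporter; series mostly up to about 70 µM.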 Note: nearly all actives have a fitted effect of over 15% in size. Note: potency is the fitted concentration of half-maximal effect. The gist of the method: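 AhR agonist activity is inferred from enhanced light output of a DRE-controlled firefly luciferase reporter in HepG2 cells, measured with ONE-Glo following 24 h treatment at 37C.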
Aryl hydrocarbon receptor (Homo sapiens), sequence (P35869 whole entry, looked up): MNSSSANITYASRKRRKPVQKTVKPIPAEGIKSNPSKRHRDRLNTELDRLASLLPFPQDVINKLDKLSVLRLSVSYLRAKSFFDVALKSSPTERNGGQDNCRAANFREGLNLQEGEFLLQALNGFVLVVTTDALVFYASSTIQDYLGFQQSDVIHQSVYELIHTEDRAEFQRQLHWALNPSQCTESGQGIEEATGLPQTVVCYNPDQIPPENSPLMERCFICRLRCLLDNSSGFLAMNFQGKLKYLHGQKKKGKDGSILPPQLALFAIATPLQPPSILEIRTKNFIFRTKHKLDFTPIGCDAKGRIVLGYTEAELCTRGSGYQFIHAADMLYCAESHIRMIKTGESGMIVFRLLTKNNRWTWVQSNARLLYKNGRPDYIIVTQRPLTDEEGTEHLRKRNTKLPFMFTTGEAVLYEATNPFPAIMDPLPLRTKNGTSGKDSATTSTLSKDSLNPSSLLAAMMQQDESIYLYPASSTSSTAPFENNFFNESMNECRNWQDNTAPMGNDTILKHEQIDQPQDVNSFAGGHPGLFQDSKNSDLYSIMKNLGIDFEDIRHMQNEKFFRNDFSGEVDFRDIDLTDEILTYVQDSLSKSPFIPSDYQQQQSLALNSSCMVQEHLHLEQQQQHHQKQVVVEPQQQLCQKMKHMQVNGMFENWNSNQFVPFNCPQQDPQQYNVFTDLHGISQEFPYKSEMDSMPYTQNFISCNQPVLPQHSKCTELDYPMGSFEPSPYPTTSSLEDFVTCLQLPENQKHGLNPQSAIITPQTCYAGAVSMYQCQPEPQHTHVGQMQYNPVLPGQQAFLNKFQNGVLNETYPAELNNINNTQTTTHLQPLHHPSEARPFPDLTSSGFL

Experiment [3] in a line: qHTS assay to identify small molecule that activate the aryl hydrocarbon receptor (AhR) signaling pathway - cell viability counter screen (AID 743086).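 Note: HepG2 liver cells carrying the AhR DRE luciferase reporter; series mostly up to about 70 µM; nearly all actives have a fitted effect of over 45% in size.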 Summed up: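 HepG2-AhR-luc (HG2L7.5c1) cells, 4000/well, treated 24 h at 37 C with compound; viability measured as CellTiter-Fluor fluorescence after 30 min in the same wells as the luciferase read.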
(In general: qHTS replaces the single test concentration by a dilution series.)

The nature of experiment [4]: qHTS assay to identify small molecule antagonists of the peroxisome proliferator-activated receptor gamma (PPARg) signaling pathway - cell viability counter screen (AID 743194). Note: nearly all actives have a fitted effect of over 55% in size. The gist of the method: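 Cytotoxicity counter screen in PPARg-bla HEK293H cells, same wells as reporter assay. Compounds plus 50 nM rosiglitazone (final) for 17 h at 37 C, then viability read by CellTiter-Glo luminescence.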

A short description of experiment [5]: qHTS assay for small molecule agonists of the antioxidant response element (ARE) signaling pathway (AID 743202; active = well fitted activation curve with a large enough effect in the signal ratio in the repeat runs, not every such curve was filed as active; the % refers to the signal ratio; note: potency is the fitted concentration of half-maximal effect). The gist of the method:
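HepG2 ARE-bla reporter line, 2,000 cells/well; 5 h preincubation 37 C/5% CO2; compound (DMSO) 16 h 37 C; B/G FRET substrate 2 h RT; fluorescence intensity.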

Experiment [6] is described as follows: qHTS assay for small molecule agonists of the antioxidant response element (ARE) signaling pathway - cell viability counter screen (AID 743203; calls by dose curve; note: nearly all actives have a fitted effect of over 55% in size). The gist of the method: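 Luminescence read-out (CellTiter-Glo, 30 min at room temperature) measured cell viability in the same wells as the ARE beta-lactamase reporter. HepG2 ARE-bla cells were treated with compounds for 16 hrs at 37C/5% CO2.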

Experiment [7] in a line: qHTS assay for small molecule activators of the heat shock response signaling pathway - cell viability counter screen (AID 743209). Note: nearly all actives have a fitted effect of over 50% in size. The gist of the method: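 HSE-bla HeLa; 1500 cells/well; overnight 37 C, 5% CO2; compound 5 h 37 C; LiveBLAzer B/G substrate 2.5 h RT; CellTiter-Glo 30 min RT; luminescence.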
A short description of experiment [8]: qHTS assay for small molecule activators of the heat shock response signaling pathway (AID 743210; active = well fitted activation curve with a large enough effect in the signal ratio in the repeat runs, with a control signal flat, not every such curve was filed as active; the % refers to the signal ratio; note: potency is the fitted concentration of half-maximal effect; for activation: series mostly up to about 63 µM). Summed up: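 Beta-lactamase reporter read-out: FRET substrate fluorescence after 2.5 h at RT, following 5 h compound treatment at 37 C of HeLa cells carrying HSE-driven bla reporter; quantitative HTS format.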
Experiment [9] is described as follows: qHTS assay to identify small molecule agonists of the peroxisome proliferator-activated receptor delta (PPARd) signaling pathway - cell viability counter screen (AID 743211). Note: nearly all actives have a fitted effect of over 55% in size. Summed up: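 qHTS cell viability: PPARd-bla HEK293H; 17 h cpd, 37C; CellTiter-Glo, luminescence at 30 min RT.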
A short description of experiment [10]: qHTS assay to identify small molecule agonists of the farnesoid-X-receptor (FXR) signaling pathway - cell viability counter screen (AID 743218). Note: nearly all actives have a fitted effect of over 45% in size. Note: potency is the fitted concentration of half-maximal effect. The gist of the method:
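Luminescence from CellTiter-Glo, read after 30 min at RT, reports viability of GeneBLAzer FXR-UAS-bla HEK 293T cells treated 16 h with compounds in the wells used for the beta-lactamase reporter.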

A short description of experiment [11]: qHTS assay to identify small molecule antagonists of the farnesoid-X-receptor (FXR) signaling pathway - cell viability counter screen (AID 743221; active = well fitted cell-killing curve with a large enough effect in the repeat runs, not every such curve was filed as active; note: nearly all actives have a fitted effect of over 50% in size; note: potency is the fitted concentration of half-maximal effect). The gist of the method:
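After a 5 h settling period, FXR-bla HEK 293T cells receive compound and chenodeoxycholic acid (50 uM final) and incubate 16 h at 37 C; CellTiter-Glo luminescence, read after 30 min at room temperature, reports cell viability.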

Experiment [12] deals with Vitamin D3 receptor (Homo sapiens) (UniProt P11473). In words: qHTS assay to identify small molecule agonists of the vitamin D receptor (VDR) signaling pathway (AID 743222; calls by dose curve). Summed up:
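Beta-lactamase reporter readout (LiveBLAzer B/G FRET, 2 h RT) in VDR-bla cells after 16 h compound treatment at 37C, 5% CO2; cells pre-incubated 4 h before pin transfer of DMSO solutions.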

In experiment [13] the target is Peroxisome proliferator-activated receptor gamma (Homo sapiens) (UniProt P37231). In words: qHTS assay to identify small molecule agonists of the peroxisome proliferator-activated receptor gamma (PPARg) signaling pathway (AID 743094; active = well fitted activation curve with a large enough effect in the signal ratio in the repeat runs, not every such curve was filed as active; the % refers to the signal ratio). The gist of the method:
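HEK293H PPARg-bla cells, 5 h settle at 37C/5% CO2; compound (DMSO) 17 h, 37C; B/G FRET substrate 1 h RT; fluorescence intensity read-out. qHTS format.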

The target in experiment [14] is Peroxisome proliferator-activated receptor delta (Homo sapiens) (UniProt Q03181). In words: qHTS assay to identify small molecule agonists of the peroxisome proliferator-activated receptor delta (PPARd) signaling pathway (AID 743212; calls by dose curve). Summed up:
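Read-out: beta-lactamase FRET fluorescence after 2 h room-temperature incubation with LiveBLAzer B/G substrate. Cells were HEK293H carrying a UAS-bla reporter for PPARd, treated at 37 C with DMSO-dissolved compounds.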

A short description of experiment [15]: qHTS assay to identify small molecule antagonists of the peroxisome proliferator-activated receptor delta (PPARd) signaling pathway - cell viability counter screen (AID 743213). Note: nearly all actives have a fitted effect of over 50% in size. The gist of the method: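 Luminescence from CellTiter-Glo, added after the bla read and incubated 30 min at room temperature, gives viability of HEK293H PPARd-bla cells exposed to compounds for 17 h at 37 C with 300 nM L165041.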

Experiment [16] addresses Peroxisome proliferator-activated receptor delta (Homo sapiens) (UniProt Q03181). As to the kind of experiment: qHTS assay to identify small molecule antagonists of the peroxisome proliferator-activated receptor delta (PPARd) signaling pathway (AID 743215; active = well fitted inhibition curve with a large enough effect in the signal ratio in the repeat runs, not every such curve was filed as active; the % refers to the signal ratio;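 note: cells stimulated with agonist L165041 at 300 nM final during compound exposure; series mostly up to about 62 µM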). The gist of the method:
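HEK293H GeneBLAzer PPARd UAS-bla reporter cells; cpd + L165041 300 nM final, 17 h 37 C; LiveBLAzer B/G FRET substrate 2 h RT; fluorescence intensity read-out. Antagonist mode.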

For experiment [17], the target named is Vitamin D3 receptor (Homo sapiens) (UniProt P11473). In words: qHTS assay to identify small molecule antagonists of the vitamin D receptor (VDR) signaling pathway (AID 743223; active = well fitted inhibition curve with a large enough effect in the signal ratio in the repeat runs, not every such curve was filed as active; the % refers to the signal ratio). The gist of the method: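 Reporter line VDR-bla; stimulus 1alpha,25-(OH)2 vitamin D3, 3 nM final; compound co-addition, 16 h 37C/5% CO2; LiveBLAzer B/G substrate 2 h RT; fluorescence intensity.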
Vitamin D3 receptor (Homo sapiens), sequence (P11473 whole entry, looked up): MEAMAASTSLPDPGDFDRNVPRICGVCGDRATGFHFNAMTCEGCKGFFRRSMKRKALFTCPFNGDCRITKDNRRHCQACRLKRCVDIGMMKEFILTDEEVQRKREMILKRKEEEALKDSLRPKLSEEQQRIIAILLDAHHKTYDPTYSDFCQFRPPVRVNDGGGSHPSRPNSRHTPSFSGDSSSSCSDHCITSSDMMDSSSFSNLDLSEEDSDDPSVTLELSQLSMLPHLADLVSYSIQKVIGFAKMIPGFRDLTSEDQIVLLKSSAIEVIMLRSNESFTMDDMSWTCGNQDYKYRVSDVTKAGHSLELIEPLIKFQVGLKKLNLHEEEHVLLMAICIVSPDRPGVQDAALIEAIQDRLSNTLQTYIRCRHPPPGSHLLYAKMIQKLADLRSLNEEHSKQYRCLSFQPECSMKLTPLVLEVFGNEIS

Experiment [18] addresses Peroxisome proliferator-activated receptor gamma (Homo sapiens) (UniProt P37231). In words: qHTS assay to identify small molecule antagonists of the peroxisome proliferator-activated receptor gamma (PPARg) signaling pathway (AID 743191; calls by dose curve; note: series mostly up to about 63 µM; nearly all actives have a fitted effect of over 30% in size). Summed up: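 GeneBLAzer PPARg UAS-bla HEK293H cells, 5 h post-plating, exposed to compounds 17 h at 37C. LiveBLAzer B/G FRET substrate added for 1 h at room temperature; beta-lactamase reporter read by fluorescence intensity.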

For experiment [19], the target named is Bile acid receptor (Homo sapiens) (UniProt Q96RI1). As to the kind of experiment: qHTS assay to identify small molecule antagonists of the farnesoid-X-receptor (FXR) signaling pathway (AID 743217; active = well fitted inhibition curve with a large enough effect in the signal ratio in the repeat runs, not every such curve was filed as active; the % refers to the signal ratio). The gist of the method: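 Read-out: beta-lactamase FRET fluorescence (LiveBLAzer B/G substrate, 2 h, room temperature) in GeneBLAzer FXR-UAS-bla HEK 293T cells. Compounds were co-dosed with 50 uM chenodeoxycholic acid (final) and incubated 16 h at 37 °C.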
Bile acid receptor (Homo sapiens), sequence (Q96RI1 whole entry, looked up): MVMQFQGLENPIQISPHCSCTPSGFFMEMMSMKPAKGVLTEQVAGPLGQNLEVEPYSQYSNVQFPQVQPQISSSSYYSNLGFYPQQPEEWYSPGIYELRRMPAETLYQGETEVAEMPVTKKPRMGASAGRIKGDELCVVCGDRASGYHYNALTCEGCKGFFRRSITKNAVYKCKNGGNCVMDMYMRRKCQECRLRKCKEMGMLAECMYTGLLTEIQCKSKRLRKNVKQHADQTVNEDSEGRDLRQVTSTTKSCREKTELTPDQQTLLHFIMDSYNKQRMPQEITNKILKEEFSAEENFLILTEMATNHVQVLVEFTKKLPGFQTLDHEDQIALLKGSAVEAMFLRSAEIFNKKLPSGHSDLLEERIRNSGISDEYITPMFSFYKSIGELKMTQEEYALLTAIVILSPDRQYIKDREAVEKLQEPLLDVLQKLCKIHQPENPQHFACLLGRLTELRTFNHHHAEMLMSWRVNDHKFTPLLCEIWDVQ

The target is the same in experiment [20]. As to the kind of experiment: qHTS assay to identify small molecule agonists of the farnesoid-X-receptor (FXR) signaling pathway (AID 743220; active = well fitted activation curve with a large enough effect in the signal ratio in the repeat runs, not every such curve was filed as active; the % refers to the signal ratio). The gist of the method: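 FXR-UAS-bla HEK 293T cells carrying a UAS-driven beta-lactamase reporter were plated for 5 h at 37C/5% CO2, then exposed to DMSO-dissolved Tox21 10K compounds for 16 h at 37C. A LiveBLAzer B/G FRET substrate was loaded for 2 h at room temperature before fluorescence reading.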

“And” between values parts separate entries of the source, which are not always exact repeats. Equal values may be shown once. Results filed as inconclusive are left out. A structure can be active in one record and inactive in another. The source made the active and inactive calls. Unless noted, calls come from the whole dose curve; as a rule, active = well fitted curve in the direction sought with a large enough effect in the repeat runs; inconclusive = weak or mixed curves; inactive = no such curve, though single readings can be large; an effect the other way counts as inactive or inconclusive.

Experimental findings from PubChem BioAssay (Tox21) are described below.

Peroxisome proliferator-activated receptor gamma (Homo sapiens), sequence (P37231 whole entry, looked up): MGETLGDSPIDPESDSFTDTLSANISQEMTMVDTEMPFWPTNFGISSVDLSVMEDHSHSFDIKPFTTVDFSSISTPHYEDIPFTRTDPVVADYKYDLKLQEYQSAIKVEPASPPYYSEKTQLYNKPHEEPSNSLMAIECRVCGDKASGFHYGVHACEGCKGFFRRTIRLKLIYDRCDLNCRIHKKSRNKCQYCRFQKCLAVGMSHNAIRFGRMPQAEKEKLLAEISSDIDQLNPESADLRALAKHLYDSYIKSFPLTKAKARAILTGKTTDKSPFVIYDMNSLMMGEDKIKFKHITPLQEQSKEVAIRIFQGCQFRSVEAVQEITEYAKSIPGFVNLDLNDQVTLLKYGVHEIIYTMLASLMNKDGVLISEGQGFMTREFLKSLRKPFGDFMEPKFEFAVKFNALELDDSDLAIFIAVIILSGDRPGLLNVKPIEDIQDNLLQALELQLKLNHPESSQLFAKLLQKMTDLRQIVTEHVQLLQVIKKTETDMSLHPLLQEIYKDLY
Peroxisome proliferator-activated receptor delta (Homo sapiens), sequence (Q03181 whole entry, looked up): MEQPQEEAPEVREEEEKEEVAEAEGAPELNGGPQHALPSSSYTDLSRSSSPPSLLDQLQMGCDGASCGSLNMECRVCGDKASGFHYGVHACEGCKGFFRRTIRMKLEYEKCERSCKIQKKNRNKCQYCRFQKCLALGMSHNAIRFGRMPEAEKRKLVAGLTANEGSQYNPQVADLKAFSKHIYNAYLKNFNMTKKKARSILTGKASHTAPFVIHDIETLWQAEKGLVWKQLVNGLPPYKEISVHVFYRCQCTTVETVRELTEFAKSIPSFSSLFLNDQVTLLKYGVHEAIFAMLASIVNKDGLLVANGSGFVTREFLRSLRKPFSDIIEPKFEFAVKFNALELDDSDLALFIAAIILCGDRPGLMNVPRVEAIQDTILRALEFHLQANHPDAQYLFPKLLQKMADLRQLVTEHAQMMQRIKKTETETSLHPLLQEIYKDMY

In the case of `CCN(CC)c1ccc(C(=O)c2ccccc2C(=O)O)c(O)c1`, the Potency entry in experiment [1], in experiment [2], in [5], in experiment [8], in experiment [10] and in [11] was “inactive” throughout. The outcome in [3], in [4], in experiment [6], in experiment [7], in experiment [9] and in experiment [12] was inactive.
For the compound `Cc1cnc(C(=O)NCCc2ccc(S(=O)(=O)NC(=O)NC3CCCCC3)cc2)cn1`, the Potency entry in [1], in [8], in [10] and in experiment [11] was “inactive” each time. Moreover, the compound was called inactive in experiment [3], in experiment [13], in [4], in experiment [6], in experiment [7] and in experiment [9]. Moreover, the result in experiment [14] was inactive.
For the compound `O=C(O)c1cc(O)c(O)c(O)c1`, the Potency entry in [1] is “inactive and 49 µM (active)”. Moreover, the Potency result in [2], in [8], in experiment [16], in [10] and in experiment [11] was “inactive” each time. The outcome in experiment [13], in experiment [4], in experiment [6], in experiment [7], in experiment [9] and in experiment [14] was inactive. The call in experiment [15], in experiment [12] and in [17] was inactive.
For the compound `O=C(Oc1ccccc1)c1ccccc1`, the Potency entry in experiment [1], in [5], in experiment [8], in experiment [16] and in [10] was “inactive” throughout. The compound was called inactive in experiment [3], in experiment [13], in experiment [18], in experiment [4], in experiment [6] and in [7]. Moreover, the call in experiment [9], in experiment [14], in experiment [19] and in [20] was inactive.
Take `OCCOCCOCCO`: the Potency entry in [1], in [5], in experiment [8] and in experiment [10] was “inactive” throughout. Besides, the compound was classed as inactive in experiment [3], in experiment [13], in experiment [18], in experiment [4], in experiment [6] and in [7]. The result in experiment [9], in experiment [12] and in experiment [17] was inactive.
In the case of `c1ccc(OCCOc2ccccc2)cc1`, the Potency result in [1], in [5], in experiment [8], in experiment [16] and in experiment [10] was “inactive” in each case. The compound was called inactive in experiment [3], in [13], in experiment [4], in experiment [6], in experiment [7] and in [9]. Also, the compound was classed as inactive in [14], in [15], in [12] and in [17].
Turning to `CCCSc1ccc2nc(NC(=O)OC)[nH]c2c1`, the Potency entry in experiment [1], in [5] and in experiment [10] was “inactive” throughout. Further, the Potency was 4.52 µM (active) and 34.4 µM (active) in experiment [2]; 16.7 µM (active) in experiment [8]. Also, the compound was classed as inactive in [3], in [4], in experiment [6], in experiment [7], in experiment [9] and in experiment [15]. The outcome in [12] was inactive.
As to `Oc1cccc2ccccc12`, the compound was classed as inactive in experiment [3], in experiment [4], in experiment [6], in [7], in experiment [9] and in experiment [19]. Further, the call in experiment [20], in experiment [12] and in [17] was inactive. The Potency in experiment [5] was 31.4 µM (active) and 30.6 µM (active). Moreover, the Potency result in [8], in experiment [10] and in experiment [11] was “inactive” throughout.
As for `CC[C@H](C)C(=O)O[C@H]1C[C@@H](C)C=C2C=C[C@H](C)[C@H](CC[C@@H]3C[C@@H](O)CC(=O)O3)[C@H]21`, the Potency result was “inactive and 62 µM (active)” in experiment [1]; 62.5 µM (active) and inactive in [10]; 62.5 µM (active) and inactive in [11]. Besides, the Potency entry in [2], in experiment [8] and in experiment [16] was “inactive” throughout. The call in experiment [3], in experiment [13], in experiment [4], in [6], in experiment [14] and in experiment [15] was inactive. Moreover, the outcome in [19], in experiment [20] and in experiment [12] was inactive.
`C[C@H]1C[C@H]2[C@@H]3CCC4=CC(=O)C=C[C@]4(C)[C@@]3(F)[C@@H](O)C[C@]2(C)[C@@]1(O)C(=O)CO`: the Potency entry in experiment [1], in experiment [2], in [5], in experiment [8], in experiment [16] and in [10] was “inactive” in each case. Further, the Potency result in [11] was “inactive”. In addition, the compound was called inactive in experiment [3], in [4], in [6], in experiment [7], in [9] and in experiment [14]. In experiment [15], the outcome was inactive.
For the compound `CCCCC(CC)COC(=O)CS` (configuration not stated), the compound was classed as inactive in experiment [3], in experiment [4], in [6], in [7], in experiment [9] and in experiment [15]. Further, the compound was called inactive in [12] and in [17]. Also, the Potency result in [5], in experiment [8] and in experiment [10] was “inactive” each time.
Regarding `CCCCN(CCCC)CCCC`, the Potency result in [1], in experiment [2], in experiment [5], in experiment [8], in experiment [16] and in [10] was “inactive” throughout. In addition, in experiment [11], the Potency entry was “inactive”. Also, the call in experiment [3], in [4], in experiment [6], in experiment [7], in experiment [9] and in [14] was inactive. Further, the compound was called inactive in experiment [15], in experiment [19], in experiment [20], in experiment [12] and in experiment [17].
Regarding `CN(C)CCC(c1ccc(Cl)cc1)c1ccccn1` (configuration not stated), the Potency result in experiment [2], in [8], in experiment [10] and in experiment [11] was “inactive” throughout. For the same compound, the call in [3], in experiment [4], in [6] and in experiment [7] was inactive.
